# Experimental data reported in PubChem BioAssay AID504400 (The Scripps Research Institute Molecular Screening Center, 2011).
# Unmarked numbers belong to inactive results. No rule for the calls is given here.
# System: Phorbol Ester
# Assay: CYP450 and receptor off-target profile – biochemical, Ricerca HitProfilingScreen, selectivity assay for S1P4 agonist project, late-stage follow-up (AID 504400)
# Conditions: Ricerca radioligand binding/enzyme panel plus CYP450, at 10 µM, active compounds read high
compound,measurement,value
Clc1ccc(OCCOc2ccc(Br)nc2Br)c(Cl)c1,inhibition,4%
